# According to the supplement of paper PMC3334620:
# In all, about 33,000 sequences were measured (“E-score (-0.5 to 0.5)”: median about -0.01, highest 2% from about 0.26 on). The sample as a whole holds a higher share of the highest values than the screen did.
# Target: Ste12 (UniProt P13574)
# Assay: PBM E-score (8-mer binding enrichment) (E-score (-0.5 to 0.5)); higher = stronger / more preferred TF binding
# Settings: protein concentration: 200 nM; construct: GST-DNA-binding domain
# Procedure, shortened: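 Universal all-10-mer Agilent arrays, double-stranded by primer extension on fresh or once-stripped slides, were probed with about 100-200 nM GST-tagged yeast transcription factors made by PURExpress. Fluorescent anti-GST detected bound protein, and masliner normalised the scans. E-scores from the Universal PBM Analysis Suite were given to each ungapped eight-base word pooled with its reverse complement.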
# Chain of UniProt P13574 (P13574 whole entry): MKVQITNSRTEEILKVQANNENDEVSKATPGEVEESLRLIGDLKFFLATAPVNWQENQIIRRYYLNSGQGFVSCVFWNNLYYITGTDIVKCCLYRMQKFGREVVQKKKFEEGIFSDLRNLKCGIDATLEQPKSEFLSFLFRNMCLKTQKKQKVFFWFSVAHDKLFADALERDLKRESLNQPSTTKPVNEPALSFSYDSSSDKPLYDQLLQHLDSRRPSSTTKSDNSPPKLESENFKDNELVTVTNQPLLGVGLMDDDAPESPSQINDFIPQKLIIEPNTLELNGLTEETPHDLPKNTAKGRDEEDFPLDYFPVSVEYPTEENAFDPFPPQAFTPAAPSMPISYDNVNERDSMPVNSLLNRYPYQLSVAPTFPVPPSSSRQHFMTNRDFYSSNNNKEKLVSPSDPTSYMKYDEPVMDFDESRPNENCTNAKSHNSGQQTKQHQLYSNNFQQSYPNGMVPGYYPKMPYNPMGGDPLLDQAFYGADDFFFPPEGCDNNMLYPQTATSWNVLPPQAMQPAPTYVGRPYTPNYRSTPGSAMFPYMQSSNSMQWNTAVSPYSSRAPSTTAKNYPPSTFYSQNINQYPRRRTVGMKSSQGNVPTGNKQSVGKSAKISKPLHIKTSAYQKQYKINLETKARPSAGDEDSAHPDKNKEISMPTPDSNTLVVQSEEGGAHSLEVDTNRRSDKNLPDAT
row,Sequence,PBM E-score
1,CTTAAAAA,0.22
2,CCCTGAGG,-0.213
3,GGTTTCGA,0.193
4,ACTTTGAT,0.11
5,GGTTTTCA,0.311
6,ACTACTTC,-0.0884
7,AAGAAACT,0.172
8,ACTACCTA,-0.242
9,AATATCAA,0.283
10,ACAACAAA,0.152
11,GGAGTAGA,-0.0759
12,AGTTACAA,0.157
13,AACGCACT,-0.0209
14,GCTAGACA,-0.118
15,TTCACCAA,0.0895
16,GACATTTA,-0.0124
17,CATGGCGG,-0.0453
18,AAATGATC,-0.0582
19,CGTGTGAA,0.14
20,GTTTTCAA,0.32
21,ATTTCATA,0.124
22,AGGGGCGG,0.452
23,AGCACAAT,-0.16
24,CGTTGAAA,0.185
25,ACCGCCCC,0.348

row,Sequence,PBM E-score
1,GAATTAAC,0.00892
2,ATTTTGTA,0.16
3,ACAATGGC,0.0105
4,ATATGATA,0.271
5,CATTCATA,0.296
6,ATTGAGAA,0.277
7,GCGCCCCA,0.056
8,AGGGCGTA,-0.176
9,ATACACAC,-0.0713
10,AATAAACC,0.269
11,GTAAAATA,0.131
12,CGTGAAAG,0.0979
13,CTTCAAAA,0.191
14,CAACAACC,0.0311
15,CCTTATTA,0.187
16,GACTCACA,-0.201
17,CCAGCAAG,-0.148
18,AAACCCCC,-0.122
19,AAATTTAA,0.289
20,CTGTTTGC,-0.0149
21,CCTCTTGC,0.0254
22,CCCCACCG,0.137
23,CCGCCTTA,0.0555
24,GTCCACCA,-0.342
25,CCCGAACA,0.128

row,Sequence,PBM E-score
1,CAGATCAA,0.00349
2,AAAATTTG,0.0212
3,AGATTATC,-0.0475
4,AGCATAAC,-0.00864
5,AAATTGAA,0.185
6,ACGTAAAA,0.161
7,GCTTTCAC,0.0706
8,CACTGAAC,0.0627
9,CGGGTTTC,0.323
10,CTGTAAAA,0.219
11,CTATAAAA,0.235
12,GAAGGCTC,-0.209
13,ATAAATTG,0.321
14,CTTTTACC,0.0888
15,GACATTGA,0.051
16,AGGCTCGG,-0.112
17,GCCGAACC,0.0313
18,GCCCGCCA,-0.0776
19,TAAATGAA,0.185
20,AGCAGTAG,-0.168
21,ACAAAAAG,0.125
22,AATATATG,0.143
23,GCCCACAC,0.0974
24,AGTAAAAT,0.122
25,AATAGTTG,0.255

row,Sequence,PBM E-score
1,TGAAACCA,0.438
2,CCCCGTAC,-0.0713
3,ATACGGCG,0.15
4,AGGGAGGC,-0.122
5,ACTATAAC,-0.0368
6,GGTCCTTA,0.0224
7,CCGAAACA,0.376
8,ACGTTGAT,0.0985
9,ATTTGTTC,0.266
10,CCGAAAAG,0.235
11,ACCGTTTC,0.3
12,ATGTATCC,0.0246
13,CGTCGCGC,0.00057
14,AGTGAAAG,0.126
15,AACAAACC,0.116
16,CTCTTTAC,0.0191
17,GATTTCGC,0.2
18,ACATGCAT,0.0142
19,CTTATAAA,0.223
20,ACTGCAAT,0.109
21,ACTGTTTC,0.289
22,GAATTGAA,0.278
23,GAGCGATC,-0.105
24,AAACGCGT,0.255
25,ACCCGCCC,0.361

row,Sequence,PBM E-score
1,CCCCTCCA,0.246
2,ATGAGACC,-0.144
3,GATAGATC,-0.194
4,AATACAAT,0.0948
5,ATAAACTA,0.211
6,AATAAGAT,0.00235
7,ATATGCTC,0.0529
8,CTTAAAAG,-0.0909
9,AAGGTGAG,0.00195
10,AACTTTAA,0.279
11,AACAAACA,0.269
12,AGTTTTGG,0.104
13,CAGACATA,0.0544
14,ATTCGACG,0.087
15,GAATGAGA,-0.00579
16,ACGCTGCC,-0.108
17,AAAACAGA,0.295
18,AAAGCGAA,0.133
19,AAGCTCAG,-0.179
20,GCCCCACA,0.101
21,AATCCAGC,-0.221
22,AAACTGAA,0.268
23,ACGTGAAA,0.323
24,AAACAAAA,0.225
25,GCACCAGC,-0.101

row,Sequence,PBM E-score
1,GAAACCGC,0.351
2,CAATGCAC,-0.042
3,CGAAGCCC,-0.192
4,CTCAAACC,0.0438
5,CTGTGAAC,-0.0759
6,CGATGAAC,0.124
7,GTAATTTA,0.223
8,AAACATCC,0.249
9,CCAAACGA,0.0156
10,TTAACAAA,0.246
11,CATGAAAA,0.237
12,CAAACGAA,0.101
13,GGGGTGGA,0.00832
14,ATTAAAAT,0.32
15,GGTTCATA,-0.0487
16,ATAAATTC,0.102
17,ACCTCATC,-0.0717
18,ACGAAAAC,0.25
19,GGGGGGGA,-0.298
20,CAACAGCA,0.021
21,GTAGATCA,0.023
22,AAAAAAGG,0.244
23,CTGCAAGC,-0.141
24,GAATAAGC,-0.0403
25,AAATATGA,0.308

row,Sequence,PBM E-score
1,CCCCCACC,-0.207
2,CTCCCCGA,0.0416
3,ATCAGGGG,-0.128
4,TCCGATCA,0.0466
5,CAATGATA,0.074
6,TTTAAAAA,0.184
7,TAGTTTGA,0.0916
8,AACATAGA,0.287
9,GAGATTGA,0.0793
10,CACTATGG,-0.0915
11,ATAGCAGA,-0.0552
12,CGTAAAGA,-0.0705
13,TCACTTAA,0.191
14,AATGAATC,0.16
15,GCATGAAC,-0.0143
16,CTATCAAA,0.186
17,TATTGAAA,0.304
18,AACAAATA,0.341
19,AAAACACC,0.213
20,CCCACATC,-0.0169
21,ACATCTCA,-0.0976
22,ACGTTACA,0.164
23,AAAACAAA,0.293
24,CTACCCTC,-0.0776
25,GGTGGGGA,0.318

row,Sequence,PBM E-score
1,GGACCCGA,-0.0164
2,ATATTGCA,0.104
3,TATATTAA,0.22
4,AGTGATGC,-0.099
5,ATTAATCA,0.145
6,AGTCTGCA,-0.122
7,ATTGCGAG,0.127
8,ACTTGAAG,0.119
9,AACACGAC,-0.104
10,ACCGTCTG,-0.00201
11,CGATCTTC,-0.0861
12,GGAAACAC,0.225
13,CTGTCAGA,0.0092
14,AGGGGAGG,0.348
15,ATTTTTCA,0.222
16,AAATATAT,0.273
17,GAAATACA,-0.00127
18,TGTTGAAA,0.311
19,TAATAAAA,0.225
20,GGTGAACC,-0.00551
21,CAAATTTA,0.217
22,ATTAATCC,0.0655
23,AAGCTGGA,-0.0676
24,ACCACCCC,0.0858
25,AAACACTG,0.248

row,Sequence,PBM E-score
1,ACCGTGCT,-0.08
2,AATATTAA,0.327
3,AATTTAAC,0.208
4,ATTGTTAG,0.0697
5,AAAAAGAA,0.289
6,CAACTGAA,0.201
7,AATTGAAC,-0.0364
8,AACTCGCC,-0.0534
9,GATTCATA,0.00383
10,ATTCAAAC,0.279
11,GAACTTAA,0.115
12,AGCGCAAG,-0.0674
13,CAATTCTC,0.00128
14,CAGCGTCG,-0.0332
15,AAATAATA,0.257
16,CCGTTTCC,0.139
17,GGGAAAAA,0.272
18,GAAACGCC,0.288
19,AACAAATT,0.268
